This is part of a sample that, as a whole, favours compounds with a hit. Of some 83,000 tested, about 20% had one in any assay.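 Growth was measured after 48 h exposure to one concentration of compound in 96-well plates. Values under 10 count as active.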 Values without a mark were called inactive. Calls of active or inactive are those of the source.
Experiments:
Assay in all cases: NCI-60 one-dose screen, 48 h (100 = growth as untreated, 0 = no growth, -100 = all killed)
Settings in all cases: 10 µM unless noted
NCI-H23 lung = system: NCI-H23 lung
NCI-H226 lung = system: NCI-H226 lung
NCI-H322M lung = system: NCI-H322M lung
HOP-62 NSCLC = system: HOP-62 NSCLC
NCI-H460 lung = system: NCI-H460 lung
HOP-92 NSCLC = system: HOP-92 NSCLC
NCI-H522 lung = system: NCI-H522 lung
A549/ATCC NSCLC = system: A549/ATCC NSCLC
786-0 renal = system: 786-0 renal
COLO 205 colon = system: COLO 205 colon
DU-145 prostate = system: DU-145 prostate
K-562 leukemia = system: K-562 leukemia
MALME-3M melanoma = system: MALME-3M melanoma
MDA-MB-231 breast = system: MDA-MB-231 breast
RXF 393 renal = system: RXF 393 renal
SF-268 CNS = system: SF-268 CNS
SF-295 CNS = system: SF-295 CNS
SF-539 CNS = system: SF-539 CNS
UACC-257 melanoma = system: UACC-257 melanoma
M14 melanoma = system: M14 melanoma

SMILES | growth (NCI-H23 lung) | growth (NCI-H226 lung) | growth (NCI-H322M lung) | growth (HOP-62 NSCLC) | growth (NCI-H460 lung) | growth (HOP-92 NSCLC) | growth (NCI-H522 lung) | growth (A549/ATCC NSCLC) | growth (786-0 renal) | growth (COLO 205 colon) | growth (DU-145 prostate) | growth (K-562 leukemia) | growth (MALME-3M melanoma) | growth (MDA-MB-231 breast) | growth (RXF 393 renal) | growth (SF-268 CNS) | growth (SF-295 CNS) | growth (SF-539 CNS) | growth (UACC-257 melanoma) | growth (M14 melanoma)
C=C(C)[C@@H]1CC[C@]2(C)[C@H](CC[C@@H]3[C@H]4[C@H]5OC[C@@]4(CCC5(C)C)CC[C@]32C)[C@@]1(C)CCCN | 83.3% | 100% | 30.9% | 96.3% | -28.6% (active) | 50.9% | 97.6% | 55.1% | 49.1% | -58.2% (active) | 66.2% | 3.82% (active) | -48.5% (active) | 16.7% | 17.4% | 92.1% | -4.38% (active) | 87% | 101% | 25.8%
NNC(=O)c1nc2ccccc2[nH]1 | 93.3% | 116% | 107% | 97.4% | 108% | 98.5% | 96.8% | 61.3% | 102% | 103% | 112% | 87.2% | 107% | 103% | 124% | 102% | 104% | 103% | 65.9% | 92.4%
Cc1cc(N2CCOCC2)nc(N(CCCNc2ccnc3cc(Cl)ccc23)Cc2ccco2)n1 | 35.3% | 74.7% | 28.7% | 12.9% | 18.8% | 34% | 40.2% | 18.9% | 42.1% | 3.4% (active) | 52.6% | 4.98% (active) | 53.6% | 19.6% | 21.2% | 50.7% | 16.6% | -2.57% (active) | 85% | -3.48% (active)
C[C@H]1OC(=O)/C=C/[C@@H](O)[C@@H](O)CCCCCCCC[C@@H]1O | 95.1% | 89.3% | 96.2% | 82.9% | 102% | 82.8% | 79.5% | 73.6% | 97.5% | 95.1% | 107% | 91.6% | 98.1% | 109% | 107% | 102% | 98.9% | 97.7% | 82.5% | 96.3%
C=C(C)[C@@H]1CC[C@]2(CN)CC[C@]3(C)[C@H](CC[C@@H]4[C@@]5(C)CCC(=O)NC(C)(C)[C@@H]5CC[C@]43C)[C@@H]12 | 85.3% | 88.1% | 89.1% | 81.6% | 90.3% | 54.6% | 88% | 59.3% | 84.6% | 75.9% | 75% | -4.63% (active) | -14.1% (active) | 58.7% | 59% | 64.5% | 82.1% | 75.2% | 29.6% | 70.9%
COc1ccc(CCN2C(=O)C(C)(C)SC2=S)cc1OC | 101% | 105% | 103% | 103% | 105% | 102% | 93.8% | 101% | 102% | 111% | 98.8% | 100% | 96.2% | 97.5% | 109% | 94.7% | 96.8% | 105% | 98.9% | 98.4%
N#C/C(=C\c1ccc(-c2ccc(F)cc2)o1)c1nc(-c2ccco2)cs1 | 93.6% | 84% | 93% | 96.7% | 91.2% | 93.9% | 98.1% | 103% | 109% | 108% | 104% | 95.9% | 98.1% | 88.7% | 116% | 106% | 102% | 98.7% | 106% | 102%
CC1(C)C(=O)/C(=C\c2ccccn2)C[C@]2(C)[C@H]3CC[C@@H]4[C@@H](C(=O)/C=C/c5ccccn5)CC[C@@]4(C)[C@]3(C)CC[C@@H]12 | -49.2% (active) | -33.8% (active) | 21.3% | -26.7% (active) | -36.2% (active) | -31.9% (active) | -23.3% (active) | 5.27% (active) | -69.4% (active) | -34.4% (active) | -77.1% (active) | 0.811% (active) | -35.8% (active) | -60% (active) | -90.7% (active) | 9.75% (active) | -77.9% (active) | -43.5% (active) | 7.39% (active) | 3.45% (active)
CC(=O)O[C@H]1CC[C@]2(C)[C@H]3CC=C4[C@@H]5[C@H](C)[C@@H](C)CC[C@]5(C(=O)NCCNCCNCCN)CC[C@@]4(C)[C@]3(C)CC[C@H]2C1(C)C | 94.6% | 90.5% | 87.6% | 86.2% | 76.8% | 55% | 87.2% | 73.8% | 84.5% | 72.5% | 89.8% | 12% | 59.3% | 78% | 82.7% | 84.1% | 101% | 84.4% | 98% | 88.1%
N#CC1=C(N)Oc2c(c(N)nn2-c2ccccc2)C1c1ccc(Cl)cc1 (stereo not given) | 93.4% | 87.2% | 101% | 89.8% | 103% | 92.7% | 87.6% | 100% | 98.8% | 106% | 99.6% | 106% | 106% | 87.5% | 93.8% | 94.1% | 96.6% | 98.4% | 105% | 103%
COc1ccc(/C=C/C(=O)NCCO)cc1 | 96.6% | 97.9% | 97.6% | 87.7% | 103% | 105% | 82% | 79.7% | 100% | 112% | 102% | 95.7% | 92.3% | 105% | 106% | 94.3% | 98.3% | 94.9% |  | 106%
COc1cccc(-c2nn(-c3ccccc3)cc2-c2ccnc(NCCNS(=O)(=O)c3ccc(Cl)cc3)c2)c1 | 32% | 41.8% | 63.8% | 53.5% | 32.9% | 7.77% (active) | 12.4% | 27.4% | 40.3% | 4.94% (active) | 52.7% | 11.7% | 50.3% | 19.3% | 29.8% | 45.7% | 21.7% | 54.1% |  | 28.6%
COc1cc2ncnc(Nc3ccc(OCc4cccc(F)c4)c(Cl)c3)c2cc1NC(=O)C1CCCC1 | 94.8% | 76% | 34.4% | 78.9% | 88.7% | 76.4% | 50% | 65.2% | 78.3% | 97.2% | 78.3% | 91.2% | 107% | 84.5% | 83% | 89.1% | 101% | 96.1% |  | 71.4%
C[C@]12CC[C@@H]3c4ccc(O)cc4CC[C@H]3[C@@H]1C[C@H](O)[C@@H]2O | 91.2% | 85% | 88.7% | 94.2% | 95.2% | 99.2% | 98.3% | 97.9% | 106% | 102% | 94.9% | 118% | 95.8% | 94.4% | 86.9% | 89.8% | 92.5% | 92.1% |  | 90.9%
N#Cc1cnc2cc(OC[C@@H](O)CO)c(NC(=O)CC3CSSC3)cc2c1Nc1ccc(OCc2cccc(F)c2)c(Cl)c1 | -72.4% (active) | -65.3% (active) | -84.2% (active) | -57.1% (active) | -66.9% (active) | 9.97% (active) | -72.6% (active) | -61.8% (active) | -31.4% (active) | -70.5% (active) | -85.1% (active) | -37.4% (active) | -67.6% (active) | -60.5% (active) | -72.9% (active) | -57% (active) | -80.5% (active) | -79.7% (active) |  | -78.7% (active)
